Data on 44 sequences can be found in PMC7819943, “Rice protein-binding microarrays: a tool to detect cis-acting elements near promoter regions in rice”.

Whole data set: some 68,000 sequences, median “fluorescence intensity (a.u.)” near 9,100, cut for the highest 2% near 16,000. The sample holds the highest values, similar sequences and a random draw of the others, so the mix is not that of the screen.

In this assay the target is OsWRKY34 (Oryza sativa, UniProt Q0JBA9 1-250). Description: protein-binding microarray (RPBM); PBS, 2% BSA, 51.3 ng/ul salmon testes DNA, 50 uM zinc acetate, 200 nM TF, 25 C, 1 h; high values mean tight binding. Particulars: protein: recombinant; tags: N-terminal polyhistidine and DsRed monomer fusion (pET32a); label: CyDye5-dUTP incorporated in the synthesized complementary strand; 3' TTTTT single-stranded linker to array surface; dsDNA, one strand shown. Summed up: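 For the binding signal, per-feature fluorescence intensity was read in arbitrary units on an Axon 4000B scanner. Before scanning, a 2% BSA-blocked custom Agilent array made double-stranded with Cy5-dUTP was washed after 1 h at 25 °C with 200 nM protein and 50 µM zinc acetate. The proteins were Ni–NTA-purified transcription factors with N-terminal polyhistidine and DsRed fusions, expressed in E. coli BL21-CodonPlus.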
OsWRKY34, sequence (Q0JBA9 entry or part of it): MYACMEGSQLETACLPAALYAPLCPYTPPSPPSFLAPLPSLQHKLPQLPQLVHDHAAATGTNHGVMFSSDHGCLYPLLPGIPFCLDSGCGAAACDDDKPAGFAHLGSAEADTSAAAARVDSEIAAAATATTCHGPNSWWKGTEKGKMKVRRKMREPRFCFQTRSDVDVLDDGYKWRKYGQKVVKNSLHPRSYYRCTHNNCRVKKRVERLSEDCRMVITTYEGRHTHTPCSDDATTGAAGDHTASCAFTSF
Regarding “CGTCTCTCCCGATCCGTCCCATCAAAAAGCAACACCAATACGGAGTCACCTAGTGCAG”, the binding signal was 8530 fluorescence intensity (a.u.).

On to “GGAAGATTACCCTGTTTACCACTCACTGTACGATGATTATCGGAGTCACCTAGTGCAG”, for which the binding signal was 9260 fluorescence intensity (a.u.).

“TTAACTTTTACTCTAATTTATTCTCCTGTACCTTTTTATACGGAGTCACCTAGTGCAG”: the binding signal was 8250 fluorescence intensity (a.u.).

Turning to “GAGGTGGTGGAGGAGGAGGCCAGGGGTTCGTTGGCGGCGGCGGAGTCACCTAGTGCAG”, the binding signal was 8840 fluorescence intensity (a.u.).

For “GCCGAGCCCCATCTTCTGCTGCGACCCCGTAGCGCTCAACCGGAGTCACCTAGTGCAG”, the binding signal is 9240 fluorescence intensity (a.u.).

As to “ACCATTTGTTTGAGCTCCGGAACCTTTTCGCCGTCCTATGCGGAGTCACCTAGTGCAG”, the binding signal was 8460 fluorescence intensity (a.u.).

For the sequence “CACGCCATTAAGCTTTTTTTATATACATATAGTCAATGTTCGGAGTCACCTAGTGCAG”, the binding signal was 9130 fluorescence intensity (a.u.).

Take “CACTAAAGTTTCATTGGGTTTTCAGTTTTCACTTCATTATCGGAGTCACCTAGTGCAG”: the binding signal was 10700 fluorescence intensity (a.u.).

Consider “GGTTTTCCCTGGATGCCGAGAGGGTTTGGGTGCGCGCCGCCGGAGTCACCTAGTGCAG”, for which the binding signal was 8910 fluorescence intensity (a.u.).

Turning to “CACACAGCATCGTTTGGATTAATCACCGAACCGATCGACCCGGAGTCACCTAGTGCAG”, the binding signal is 8400 fluorescence intensity (a.u.).

For “ATCATATGAACACGTTATCTTTTTATTTTATACCGGTTCACGGAGTCACCTAGTGCAG”, the binding signal is 8840 fluorescence intensity (a.u.).

Take “TTTTTTAATAGATGACGCCGTTGACCTTTTCTCACATGTTCGGAGTCACCTAGTGCAG”: the binding signal is 15100 fluorescence intensity (a.u.).

For “GGGAGCGGGTGGGAGTGGCCGGCGCGGAGGACGACGGCGGCGGAGTCACCTAGTGCAG”, the binding signal was 8280 fluorescence intensity (a.u.).

With “ACGCGGCCGCCGAGCTGGACTCCTCATCCCCAGCTTCGCTCGGAGTCACCTAGTGCAG”, the binding signal is 8600 fluorescence intensity (a.u.).

As to “TTGGTTGGTTGGTTGGTGTTTTGAGGCTTGGGTCGGCTTACGGAGTCACCTAGTGCAG”, the binding signal was 17100 fluorescence intensity (a.u.).

With “ATCCCGTTGCGTCCCATTTTCCTCGCCCTCGTCGCTAGTTCGGAGTCACCTAGTGCAG”, the binding signal was 11200 fluorescence intensity (a.u.).

In the case of “TGCACTTCTCCACTTCACTCCTCGTCTCTTGCCGTCTTTTCGGAGTCACCTAGTGCAG”, the binding signal is 13200 fluorescence intensity (a.u.).

Take “ATTACCCTAATCATCATTCATTCATGTATAGCTCATCCTACGGAGTCACCTAGTGCAG”: the binding signal is 8810 fluorescence intensity (a.u.).

For “CACGCTGCACTGCACCGCTTTACGCCATCTCGCCAATTTTCGGAGTCACCTAGTGCAG”, the binding signal was 10300 fluorescence intensity (a.u.).

Regarding “AGTCTTGAAGACTGAGGCAAAGTCTGTTATCTTAATCGATCGGAGTCACCTAGTGCAG”, the binding signal was 9140 fluorescence intensity (a.u.).

Turning to “TTCAAATCTCATCCGAATTTTTTGTTTTTTATTTTTTTTTCGGAGTCACCTAGTGCAG”, the binding signal is 8280 fluorescence intensity (a.u.).

With “GTGGAGGCGCGGTGGGGTGGGGAAGGAGTGTGTTTCGTGTCGGAGTCACCTAGTGCAG”, the binding signal was 15500 fluorescence intensity (a.u.).

“GATAGGGTTAGGGTTAGGGTTTTCCCTGGTCCGCATCTTCCGGAGTCACCTAGTGCAG”: the binding signal is 9320 fluorescence intensity (a.u.).

Turning to “AAGGCTTATCACTTCGATTTTTATTTTAGTCCTTGTACTTCGGAGTCACCTAGTGCAG”, the binding signal is 8460 fluorescence intensity (a.u.).

For “CCGCCGGCCGCCGTCCTCGCCATCTCCGCCGGCCGCCGTCCGGAGTCACCTAGTGCAG”, the binding signal is 8440 fluorescence intensity (a.u.).

As to “ATATTTGGTTTTTTTTCGTACTTTTTTTCGCCCGGTTTTTCGGAGTCACCTAGTGCAG”, the binding signal was 20800 fluorescence intensity (a.u.).

As for “GCCTTTGTCGGTCATGTTCCCATCGCTTTAGTTCTTCTCACGGAGTCACCTAGTGCAG”, the binding signal is 15000 fluorescence intensity (a.u.).

Take “TCGTCTCCGGCCTTTTCTTGCTCTCCTCGTCTTCTTCCTCCGGAGTCACCTAGTGCAG”: the binding signal is 13200 fluorescence intensity (a.u.).

Regarding “CCATCACCACCTCCCGATCCGCGCGCTTTCTCTCCCGCGCCGGAGTCACCTAGTGCAG”, the binding signal was 9090 fluorescence intensity (a.u.).

For “CCCGCAGATTGGATTGGATTGGGTTGGATTGGATTGGATGCGGAGTCACCTAGTGCAG”, the binding signal is 10300 fluorescence intensity (a.u.).

“GGTTTGGTTGGGGTTTAGGTCTCGGGGCGGCGCGGAGGCGCGGAGTCACCTAGTGCAG”: the binding signal is 17700 fluorescence intensity (a.u.).

Take “TTGTTTCCTATACTTCCTACCAAATGTTCTGATTTTACTGCGGAGTCACCTAGTGCAG”: the binding signal was 9520 fluorescence intensity (a.u.).

Take “GAGATGCGGCACGGTTGGCTTGTTGACTTTTTCCGGCCCGCGGAGTCACCTAGTGCAG”: the binding signal is 17500 fluorescence intensity (a.u.).

Regarding “TAATATTTCTTGCGGTGGGTTGGATTGATATCGATTGTTTCGGAGTCACCTAGTGCAG”, the binding signal was 17600 fluorescence intensity (a.u.).

In the case of “CTCTCCTCTCCGGTCATCTCATATATACGTATCTATATCGCGGAGTCACCTAGTGCAG”, the binding signal is 8520 fluorescence intensity (a.u.).

With “ATTAATTTCGCTTGCTAACACGAGTTTAATCTGCCAATTTCGGAGTCACCTAGTGCAG”, the binding signal is 10000 fluorescence intensity (a.u.).

As for “AAAACATGGTACAAATGCATACGCTCACACATGCACACTCCGGAGTCACCTAGTGCAG”, the binding signal was 8300 fluorescence intensity (a.u.).

“CACCGTTGACTTTTTAGCACATATTTGACCGTTTGTCTTTCGGAGTCACCTAGTGCAG”: the binding signal was 39100 fluorescence intensity (a.u.).

Regarding “GTGCTCATCCGCCTCCTCGGGTCGTCTCCATCGACCTCCTCGGAGTCACCTAGTGCAG”, the binding signal is 9120 fluorescence intensity (a.u.).

With “AAGGTGGGGTCATCATAAATATTTTTTAAGTGAAAATTTTCGGAGTCACCTAGTGCAG”, the binding signal is 9840 fluorescence intensity (a.u.).

Consider “TTACACTGTTCATGTCTCACGTTTGACCGTTCGTTTTATTCGGAGTCACCTAGTGCAG”, for which the binding signal is 16400 fluorescence intensity (a.u.).

For the sequence “AAATATTTGACGCCGTTGACTTTTTTAAATATGTTTAACCCGGAGTCACCTAGTGCAG”, the binding signal was 27200 fluorescence intensity (a.u.).

“ATCTTAACCGCAACAGCTTTGCATCTTTTTAGTACCTATTCGGAGTCACCTAGTGCAG”: the binding signal was 8170 fluorescence intensity (a.u.).

For “TTCCTCTTCTCTTCTCGTCTCTTGTAGTAGTATATATTTACGGAGTCACCTAGTGCAG”, the binding signal was 8430 fluorescence intensity (a.u.).
